Our source for the growth values is PubChem BioAssay (NCI).

About 83,000 compounds went through this panel and 20% of them were active in at least one assay; those are over-represented in the sample as a whole.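 Method: cells in 96-well plates; compound added at one concentration; 48 h incubation; percent growth measured; values under 10 scored active.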 Unmarked numbers belong to inactive results. The source made the active and inactive calls.

Common to all, as to experiment: NCI-60 one-dose screen, 48 h (100 = growth as untreated, 0 = no growth, -100 = all killed)
Common to all, as to settings: 10 µM

Assay [1] has as its system SR leukemia.
Assay [2] deals with RPMI-8226 leukemia.
Assay [3] concerns OVCAR-8 ovarian.
Assay [4] has as its system OVCAR-5 ovarian.
In assay [5] the test system is OVCAR-4 ovarian.
The subject of assay [6] is SK-OV-3 ovarian.
Assay [7] relates to IGROV1 ovarian.
The test system of assay [8] is OVCAR-3 ovarian.
Assay [9] deals with HS 578T breast.
Assay [10] deals with NCI/ADR-RES ovarian.
Assay [11] deals with T-47D breast.
Assay [12] has as its system BT-549 breast.
The test system of assay [13] is MDA-MB-435 melanoma.
The subject of assay [14] is SW-620 colon.
Assay [15] has as its system MCF7 breast.
Assay [16] concerns HCT-116 colon.
The test system of assay [17] is HCC-2998 colon.
Assay [18] deals with KM12 colon.

With `C/C(=N\NC(N)=S)C(C)(C)O`, the growth in [1] is 81.2%; in assay [2] it was 74%; in assay [3] it was 55.3%; in assay [4], 105%; in assay [5], 66.6%; in [6] it was 109%. Moreover, the growth in assay [7] is 22.4%; in assay [8], 53.1%; in assay [9] it was 97.1%; in assay [10], 32.7%; in [11], 57.1%; in assay [12] it was 104%. In addition, the growth in assay [13] was 96.9%; in assay [14], 77.4%; in assay [15], 27.1%; in assay [16] it was 6.43% (active); in assay [17], 102%; in assay [18], 99.7%.

For the compound `COc1ccc(CCc2nc3cc(-c4c(C)noc4C)ccc3n2CCN2CCOCC2)cc1`, the growth is 39% in assay [1]; -5.7% (active) in assay [2]; 34.6% in assay [3]; 49.8% in [4]; 30.8% in [5]; 88.1% in assay [6]. For the same compound, the growth is 48.3% in assay [7]; 3.29% (active) in assay [8]; 50.2% in assay [9]; 57.1% in assay [10]; 28.2% in assay [11]; 81.4% in [12]. The growth in assay [13] is 26.1%; in assay [14] it was 26.6%; in [15] it was 34.5%; in [16], 31.1%; in [17] it was 47.3%; in assay [18] it was 33.6%.

Consider `COc1cccc(C2(C)Nc3ccccc3-c3nc4ccccc4n32)c1` (configuration not stated), for which the growth was 87.7% in assay [1]; 96.4% in assay [2]; 105% in assay [3]; 109% in assay [4]; 112% in assay [5]; 104% in assay [6]. Besides, the growth in [7] was 101%; in assay [8] it was 112%; in assay [9] it was 112%; in assay [10], 97%; in [11], 98.5%; in assay [12], 108%. The growth in assay [13] was 104%; in [14], 108%; in assay [15], 103%; in assay [16] it was 106%; in assay [17] it was 106%; in [18], 108%.

Turning to `O=C1/C(=C/c2ccc(O)cc2)Cc2ccc(Cl)cc21`, the growth is 117% in assay [1]; 120% in assay [2]; 86.3% in assay [3]; 111% in assay [4]; 85.5% in [5]; 111% in assay [6]. Besides, the growth in [7] was 18.8%; in assay [8], 93%; in assay [9] it was 95.4%; in [10] it was 94.2%; in assay [11] it was 80.4%; in [12], 59%. Further, the growth is 78% in assay [13]; 98.7% in [14]; 58.8% in assay [15]; 88.4% in assay [16]; 115% in assay [17]; 87.6% in assay [18].

In the case of `COc1ccc(C2C=C(c3ccc(OC)c(OC)c3)N=C3SC=CN32)c(Br)c1` (configuration not stated), the growth is -14.8% (active) in assay [1]; -12.4% (active) in [2]; 66.2% in [3]; 102% in assay [4]; 62.5% in assay [5]; 101% in assay [6]. Also, the growth was 69.8% in assay [7]; 56.9% in [8]; 90.4% in assay [9]; 78.2% in assay [10]; 54.7% in [11]; 62.5% in assay [12]. Also, the growth in assay [13] was 5.29% (active); in [14], 13.4%; in [15], 12.7%; in assay [16], -78.2% (active); in assay [17], 95%; in assay [18], 31.5%.

Take `CCOC(=S)Sc1ccc([N+](=O)[O-])cc1[N+](=O)[O-]`: the growth is 18.3% in assay [1]; 11.9% in assay [2]; 93.3% in assay [3]; 99.2% in [4]; 113% in assay [5]; 97.1% in assay [6]. For the same compound, the growth in assay [7] was 99.2%; in [8], 62.2%; in assay [9] it was 98%; in assay [10] it was 102%; in assay [11] it was 83.6%; in assay [12] it was 24.1%. Also, the growth in assay [13] was 61.7%; in assay [14], 35.4%; in assay [15] it was 65.5%; in assay [16], 31%; in assay [17] it was 101%; in assay [18] it was 22.5%.

For the compound `O=NN(CCCl)C(=O)Nc1ccc(NC(=O)N(CCCl)N=O)cc1`, the growth in [1] is 2.28% (active); in assay [2], 100%; in assay [3] it was 93%; in assay [4], 95.2%; in assay [5] it was 93.7%; in [6], 105%. Besides, the growth is 85.9% in assay [7]; 111% in assay [8]; 104% in [9]; 98.7% in [10]; 102% in [11]; 85.2% in [12]. In addition, the growth in assay [13] is 90.3%; in assay [14], 66.1%; in assay [15], 86.4%; in [16], 100%; in assay [17], 105%; in assay [18], 103%.

As for `COc1ccc(-c2[nH]ncc2/C=C/c2cc(C(F)(F)F)[nH]c(=O)n2)cc1`, the growth was 71.9% in assay [1]; 96.5% in assay [2]; 102% in [3]; 100% in assay [4]; 93.6% in assay [5]; 100% in assay [6]. In addition, the growth in assay [7] was 93.1%; in assay [8] it was 95.1%; in [9], 106%; in assay [10], 105%; in assay [11], 75.9%; in [12] it was 80.4%. The growth in assay [13] is 97.8%; in assay [14], 98.4%; in [15], 91.2%; in assay [16], 100%; in assay [17], 103%; in assay [18], 103%.

`Cc1cc(C)c(/C=C2\C(=O)Nc3ccc(NC(=O)CCCCCCC(=O)NO)cc32)[nH]1`: the growth was 22.1% in [1]; 40.6% in assay [2]; 17.7% in [3]; 15.9% in assay [4]; 50.5% in [5]; 31.3% in assay [6]. For the same compound, the growth in assay [7] was 37.9%; in [8] it was 19.4%; in [9], 21.6%; in assay [10] it was 92.1%; in assay [11], 15.3%; in assay [12] it was 47.5%. Also, the growth in [13] was 2.24% (active); in assay [14], 5.42% (active); in assay [15], 12.2%; in assay [16], -77.2% (active); in [17], 40.2%; in assay [18] it was 60.2%.
